According to PubChem BioAssay AID1671189 (National Center for Advancing Translational Sciences (NCATS), 2021):
Out of some 1,100 compounds screened, about 70 (6%) were called active. Another 22% or so got no clear call; they are omitted. The sample as a whole holds a higher share of actives than the screen did. A number with no mark means an inactive call. The call rests on the fitted dose curve; in most records, active means well fitted curve in the direction sought with a large enough effect; inconclusive means small, poorly fitted or top-dose-only effect, or another doubt; inactive means no such curve, though single readings can be large or run the other way.

The molecules below were run against Polyunsaturated fatty acid lipoxygenase ALOX12 (Homo sapiens) (UniProt P18054) (assay: Confirmatory qHTS assay for inhibitors of human arachidonate 12S-lipoxygenase (ALOX12): Round 2). Settings: purified human 12-LOX, xylenol orange absorbance; series mostly up to 125 µM; activity change, negative = inhibition: at the top concentration.
Polyunsaturated fatty acid lipoxygenase ALOX12 (Homo sapiens), sequence (P18054 whole entry, looked up): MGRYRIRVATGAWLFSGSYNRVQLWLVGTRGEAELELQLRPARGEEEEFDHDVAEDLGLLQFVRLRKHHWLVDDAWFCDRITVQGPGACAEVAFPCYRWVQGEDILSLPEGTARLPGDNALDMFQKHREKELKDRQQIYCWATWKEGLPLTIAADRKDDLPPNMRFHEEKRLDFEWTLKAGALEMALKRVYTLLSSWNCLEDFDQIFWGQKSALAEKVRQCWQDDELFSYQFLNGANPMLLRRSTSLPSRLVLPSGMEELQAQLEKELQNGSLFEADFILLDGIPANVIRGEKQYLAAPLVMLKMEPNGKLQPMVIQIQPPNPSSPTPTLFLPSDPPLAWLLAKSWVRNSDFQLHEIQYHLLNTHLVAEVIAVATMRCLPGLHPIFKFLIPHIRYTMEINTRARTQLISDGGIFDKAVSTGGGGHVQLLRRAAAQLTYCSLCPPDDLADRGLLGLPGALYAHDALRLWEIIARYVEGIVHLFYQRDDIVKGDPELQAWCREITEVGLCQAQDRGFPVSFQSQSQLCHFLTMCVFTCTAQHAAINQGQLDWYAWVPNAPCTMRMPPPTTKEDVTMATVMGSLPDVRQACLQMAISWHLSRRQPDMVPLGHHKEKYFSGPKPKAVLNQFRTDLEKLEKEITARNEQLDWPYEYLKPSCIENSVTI
Source text: Assay Provider: Theodore R. Holman Ph.D. University of California, Santa Cruz, California Human lipoxygenase 12hLO is a member of the closely related lipoxygenase family of enzymes which catalyze the site-specific oxidation of arachidonic acid to various hormone precursor molecules and as such is a candidate for drug development in a variety of disease areas, such as cancer and inflammation. Inhibition of 12hLO activity was screened by utilizing arachidonic acid as a substrate. The extent of hydroperoxide product formation was measured by a secondary chromogenic reaction in which xylenol orange (XO, Sigma-Aldrich, cat. number 39,818-7) reacts with the ferric ions produced from the reaction between the hydroperoxide and ferrous ions. The Fe (III)-XO complex is characterized with red-shifted absorbance at 560 nm. A purified preparation of human 12hLO was supplied by Dr. Holman laboratory, University of California, Santa Cruz.
PROTOCOL TABLE SEQUENCE No. (e.g., 1, 2, 3, etc.); […] (e.g., Cells, Incubation, Reagent, etc.); VALUE; DESCRIPTION 1; Enzyme; 3 uL; 150 nM 12hLO enzyme solution dispensed in 1536-well Greiner black, clear bottom plates. 2; Compound; 23 nL; compounds and controls were added. 3; Incubate; 15 min; room temperature. 4; Substrate; 1 uL; 40 uM arachidonic acid (final concentration). 5; Incubate; 30 min; room temperature. 6; Reagent; 4 uL; Fe-XO solution was added to each well. 7; Incubation; 30 min; room temperature 8; Detector; absorbance; Read 1 at 405 nm absorbance using ViewLux (PerkinElmer) CCD imager. 9; Detector; absorbance; Read 2 at 573 nm absorbance using ViewLux (PerkinElmer) CCD imager. NOTES (numbers refer to sequence above) 1; 150 nM 12hLO (final concentration) in buffer solution (25 mM Hepes, 0.01% Triton X-100, pH 7.0) was dispensed in columns 1, 2, 5-48. Column 1 is neutral (100% activity). Buffer only was dispensed in columns 3 and 4 as no enzyme negative controls. The plates were covered with metal lids with gas-exchange holes. 2; Compounds were pin transferred via a Kalypsys Pin Tool (Wako USA) in column 5 - 48. Control compound was transferred in column 2, titration of nordihydroguaiaretic acid (NDGA, Sigma-Aldrich, N5023) with top concentration of 20 mM in DMSO then 1:3 dilution in duplicate. Dilution factor of 23 nL into 4 uL final assay volume. 3; Covered assay plates were incubated for 15 min at room temperature. 4; Substrate was added to start the reaction; 40 uM arachidonic acid (Sigma-Aldrich, St. Louis, MO) was dispensed throughout the plate. 6; Chromogenic detection reagent solution (divalent iron/xylenol orange, Fe-XO) was added to each well: 200 uM xylenol orange, 300 uM ferrous ammonium sulfate prepared freshly in 50 mM sulfuric acid. 8, 9; Two absorbance readouts were obtained at 405 nm and at 573 nm using a ViewLux high-throughput CCD plate imager (PerkinElmer). The 573 to 405 (Read 2 / Read 1) absorbance ratio was used to compute reaction progress.
On the % scale 0 is the no-effect control and ±100 the full control effect; potency means the concentration at half of the fitted maximal effect.

Structure (SMILES)	Potency	activity change, negative = inhibition
CCN1C[C@]2(COC(=O)c3ccccc3N3C(=O)CC(C)C3=O)CC[C@H](OC)[C@@]34C5C[C@@H]6[C@@H](OC)C[C@@](O)(C5[C@H]6OC)[C@](O)([C@@H](OC)C23)[C@@H]14 (stereo not given in full)	–	3.67%
N[C@@]1(C(=O)O)CC[C@H](C(=O)O)C1	–	-0.148%
Cc1o[nH]c(=O)c1C[C@H](N)C(=O)O	–	5.45%
C#C[C@H]1CN2CC[C@H]1C[C@@H]2COC(=O)NCCC	17.8 µM (active)	–
O=C(Nc1ccc2n(c1=O)C[C@H]1C[C@@H]2CN(Cc2ccc(F)cc2)C1)c1cccs1	–	-9.31% [at 64.5 µM]
CCCS(=O)(=O)N1C[C@@H]2C[C@H](C1)c1c(-c3ccc(Cl)cc3)ccc(=O)n1C2	–	-24.3% [at 64.5 µM]
c1cc2nc(C3CCNCC3)[nH]c2cn1	–	-16.3% [at 233 µM]
CCOc1ccc(CN(CCc2ccc3c(c2)OCO3)Cc2ccc(C)cc2)cc1	–	-11.3%
CSc1ccc(-c2ccc(=O)n3c2[C@@H]2C[C@@H](CN(S(C)(=O)=O)C2)C3)cc1	–	-26.5% [at 64.5 µM]
O=C(O)C1CN(Cc2ncc[nH]2)CCN(C(=O)Cc2cccs2)C1 (stereo not given)	–	5.5% [at 64.5 µM]
CSc1ccc(CN2CCN(C(=O)COc3ccc(C)cc3)CC2)cc1	–	-25.5%
O=C(O)C1=NOC2CN(Cc3cccc(Br)n3)CC12 (stereo not given)	–	-4.21%
O=C(Cc1ccc(Cl)cc1)N1Cc2ccccc2CC2(CCCN2CC2CCNC2)C1 (stereo not given)	–	-22.4%
CSc1ccc(-c2ccc(=O)n3c2[C@@H]2C[C@@H](CN(S(=O)(=O)c4cccs4)C2)C3)cc1	15.8 µM (active)	–
COc1ccccc1NC(=O)Nc1ccc2n(c1=O)C[C@H]1C[C@@H]2CN(C2CCOCC2)C1	14.1 µM (active)	–
